# Results: the supplement of paper PMC10849652
# The full data set covers some 7,900 targets. This sample favours those with a hit. About 0.6% of all pairs of compound and target were hits.
# Compound: Cc1sc2c(c1C)C(c1ccc(Cl)cc1)=N[C@@H](CC(=O)OC(C)(C)C)c1nnc(C)n1-2
# Experiment: log2 fold change, soluble protein after heating vs DMSO (PISA); higher = thermal stabilisation; K562 cells, 10 uM, 30 min; active = over 0.2 and 3.5 SD of the protein, either way, in both replicates (recomputed)
# Outline: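 Values are thermal stability changes relative to control samples and are taken from duplicates. They are stated as log2 fold changes. Before quantification by TMTpro 16plex LC-MS/MS with equalised channel sums, K562 cells at 2×10^6 cells/mL were treated with 10 μM compound for 30 min, heated in aliquots for 3 min across 48°C-58°C, pooled, extracted in PBS with 0.5% NP-40 at 4°C, and centrifuged at 21,000xg for 90 min to give the soluble supernatant.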
# UniProt Q14C86, sequence (Q14C86 whole entry, looked up): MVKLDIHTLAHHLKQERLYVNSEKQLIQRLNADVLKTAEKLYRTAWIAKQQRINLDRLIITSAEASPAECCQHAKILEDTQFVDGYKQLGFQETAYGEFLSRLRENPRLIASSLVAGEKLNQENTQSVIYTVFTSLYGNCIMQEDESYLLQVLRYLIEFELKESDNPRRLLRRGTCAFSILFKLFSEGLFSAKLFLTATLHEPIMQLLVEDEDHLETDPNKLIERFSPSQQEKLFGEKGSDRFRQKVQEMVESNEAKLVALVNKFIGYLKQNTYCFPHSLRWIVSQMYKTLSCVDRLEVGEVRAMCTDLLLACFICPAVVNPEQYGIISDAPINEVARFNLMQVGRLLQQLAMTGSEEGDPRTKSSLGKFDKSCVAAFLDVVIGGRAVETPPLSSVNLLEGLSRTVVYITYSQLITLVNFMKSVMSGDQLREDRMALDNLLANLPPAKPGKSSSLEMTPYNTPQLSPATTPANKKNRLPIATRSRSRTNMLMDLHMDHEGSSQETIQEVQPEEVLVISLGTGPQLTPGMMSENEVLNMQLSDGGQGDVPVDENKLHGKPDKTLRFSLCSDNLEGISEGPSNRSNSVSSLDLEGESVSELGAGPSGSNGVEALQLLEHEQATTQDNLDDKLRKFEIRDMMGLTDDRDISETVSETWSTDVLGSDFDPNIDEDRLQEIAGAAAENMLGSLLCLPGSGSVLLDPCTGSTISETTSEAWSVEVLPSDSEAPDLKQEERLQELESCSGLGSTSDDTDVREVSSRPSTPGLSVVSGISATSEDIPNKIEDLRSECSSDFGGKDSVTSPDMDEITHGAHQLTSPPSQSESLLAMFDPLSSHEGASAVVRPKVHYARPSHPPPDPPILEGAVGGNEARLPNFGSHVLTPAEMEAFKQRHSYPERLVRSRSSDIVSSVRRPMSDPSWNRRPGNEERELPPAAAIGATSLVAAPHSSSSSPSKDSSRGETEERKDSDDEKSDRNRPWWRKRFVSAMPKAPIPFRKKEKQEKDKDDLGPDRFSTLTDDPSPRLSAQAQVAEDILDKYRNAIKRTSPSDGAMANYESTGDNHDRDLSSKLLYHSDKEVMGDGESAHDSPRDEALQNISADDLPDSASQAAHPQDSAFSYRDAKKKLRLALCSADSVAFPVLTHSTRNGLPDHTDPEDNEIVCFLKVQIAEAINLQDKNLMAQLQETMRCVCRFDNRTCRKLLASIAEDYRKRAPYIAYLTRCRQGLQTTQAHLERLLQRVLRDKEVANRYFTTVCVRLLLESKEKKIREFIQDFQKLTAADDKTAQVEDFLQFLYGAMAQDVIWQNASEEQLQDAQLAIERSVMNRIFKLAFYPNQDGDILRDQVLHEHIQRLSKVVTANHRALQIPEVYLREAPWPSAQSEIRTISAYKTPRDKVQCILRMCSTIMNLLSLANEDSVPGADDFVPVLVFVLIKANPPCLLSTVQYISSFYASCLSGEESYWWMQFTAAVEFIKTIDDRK
# UniProt P63218, sequence (P63218 whole entry, looked up): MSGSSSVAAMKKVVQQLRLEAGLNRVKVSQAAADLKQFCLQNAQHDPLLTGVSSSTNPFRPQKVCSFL
# UniProt P13807, sequence (P13807 whole entry, looked up): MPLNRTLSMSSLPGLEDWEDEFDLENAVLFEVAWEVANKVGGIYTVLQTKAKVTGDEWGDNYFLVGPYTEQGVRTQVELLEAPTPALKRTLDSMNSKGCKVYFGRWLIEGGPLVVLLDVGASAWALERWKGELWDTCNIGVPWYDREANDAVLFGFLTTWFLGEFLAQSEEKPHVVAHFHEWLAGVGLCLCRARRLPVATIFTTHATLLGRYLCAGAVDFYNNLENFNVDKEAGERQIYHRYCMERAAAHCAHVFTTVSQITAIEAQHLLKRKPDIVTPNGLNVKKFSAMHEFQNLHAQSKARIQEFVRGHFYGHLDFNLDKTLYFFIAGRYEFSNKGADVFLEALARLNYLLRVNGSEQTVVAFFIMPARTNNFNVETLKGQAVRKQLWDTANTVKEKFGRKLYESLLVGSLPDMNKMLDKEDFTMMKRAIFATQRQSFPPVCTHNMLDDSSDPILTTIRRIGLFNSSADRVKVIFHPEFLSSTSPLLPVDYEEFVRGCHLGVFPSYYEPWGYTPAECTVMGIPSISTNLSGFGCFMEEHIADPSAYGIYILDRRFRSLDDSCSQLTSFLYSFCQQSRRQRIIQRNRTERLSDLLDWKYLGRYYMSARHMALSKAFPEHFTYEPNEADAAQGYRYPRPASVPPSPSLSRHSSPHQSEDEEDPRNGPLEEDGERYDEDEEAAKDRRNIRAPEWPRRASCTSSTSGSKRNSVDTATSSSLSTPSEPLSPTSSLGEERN
# UniProt Q9Y3I1, sequence (Q9Y3I1 whole entry, looked up): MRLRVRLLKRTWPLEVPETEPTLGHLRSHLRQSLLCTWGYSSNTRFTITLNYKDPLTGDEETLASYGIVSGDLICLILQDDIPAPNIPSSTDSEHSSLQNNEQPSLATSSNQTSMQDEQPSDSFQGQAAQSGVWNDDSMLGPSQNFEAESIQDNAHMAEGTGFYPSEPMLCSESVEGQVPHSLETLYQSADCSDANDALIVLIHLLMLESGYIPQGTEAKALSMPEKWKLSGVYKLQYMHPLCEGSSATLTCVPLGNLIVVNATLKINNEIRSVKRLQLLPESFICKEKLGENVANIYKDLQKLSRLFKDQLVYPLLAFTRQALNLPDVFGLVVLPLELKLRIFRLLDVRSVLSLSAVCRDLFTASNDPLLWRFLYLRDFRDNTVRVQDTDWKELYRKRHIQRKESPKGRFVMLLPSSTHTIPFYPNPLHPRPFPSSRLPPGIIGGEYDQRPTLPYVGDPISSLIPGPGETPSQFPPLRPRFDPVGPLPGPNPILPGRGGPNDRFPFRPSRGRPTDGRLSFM
# UniProt Q86VS8, sequence (Q86VS8 whole entry, looked up): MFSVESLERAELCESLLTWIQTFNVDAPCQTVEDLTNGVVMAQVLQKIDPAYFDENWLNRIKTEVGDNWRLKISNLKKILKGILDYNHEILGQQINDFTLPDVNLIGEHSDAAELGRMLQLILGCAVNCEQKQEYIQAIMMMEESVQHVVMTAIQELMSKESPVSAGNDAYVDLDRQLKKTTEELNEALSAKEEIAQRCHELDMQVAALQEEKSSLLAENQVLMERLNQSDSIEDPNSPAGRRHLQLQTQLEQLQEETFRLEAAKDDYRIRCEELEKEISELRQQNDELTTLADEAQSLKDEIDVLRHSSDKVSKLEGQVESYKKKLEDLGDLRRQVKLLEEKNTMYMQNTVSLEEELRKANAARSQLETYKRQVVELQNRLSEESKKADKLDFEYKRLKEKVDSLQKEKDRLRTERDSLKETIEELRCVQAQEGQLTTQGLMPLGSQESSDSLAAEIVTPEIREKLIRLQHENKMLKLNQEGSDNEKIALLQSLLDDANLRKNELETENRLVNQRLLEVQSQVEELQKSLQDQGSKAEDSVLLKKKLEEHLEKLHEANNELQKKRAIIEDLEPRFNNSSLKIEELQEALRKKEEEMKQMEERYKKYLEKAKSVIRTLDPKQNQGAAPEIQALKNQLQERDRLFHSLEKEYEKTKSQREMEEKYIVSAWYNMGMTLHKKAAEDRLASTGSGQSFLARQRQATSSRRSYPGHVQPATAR
# UniProt P11142, sequence (P11142 whole entry, looked up): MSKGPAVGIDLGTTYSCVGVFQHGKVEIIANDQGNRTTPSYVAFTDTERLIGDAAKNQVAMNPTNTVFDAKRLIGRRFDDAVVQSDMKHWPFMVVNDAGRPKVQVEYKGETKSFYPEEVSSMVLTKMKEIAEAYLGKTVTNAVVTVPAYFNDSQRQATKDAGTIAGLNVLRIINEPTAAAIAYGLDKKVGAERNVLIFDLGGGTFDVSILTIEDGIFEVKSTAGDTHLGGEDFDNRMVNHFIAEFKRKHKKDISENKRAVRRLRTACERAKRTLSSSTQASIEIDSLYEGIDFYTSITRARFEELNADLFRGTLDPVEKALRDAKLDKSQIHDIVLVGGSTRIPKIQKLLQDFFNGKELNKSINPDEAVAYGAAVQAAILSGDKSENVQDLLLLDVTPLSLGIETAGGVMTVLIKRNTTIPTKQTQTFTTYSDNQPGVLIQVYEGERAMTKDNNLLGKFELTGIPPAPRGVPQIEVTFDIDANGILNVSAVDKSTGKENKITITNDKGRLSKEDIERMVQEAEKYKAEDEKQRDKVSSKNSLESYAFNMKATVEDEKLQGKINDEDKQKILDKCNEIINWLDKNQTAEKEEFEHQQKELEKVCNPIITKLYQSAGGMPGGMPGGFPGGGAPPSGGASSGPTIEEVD
# UniProt P22087, sequence (P22087 whole entry, looked up): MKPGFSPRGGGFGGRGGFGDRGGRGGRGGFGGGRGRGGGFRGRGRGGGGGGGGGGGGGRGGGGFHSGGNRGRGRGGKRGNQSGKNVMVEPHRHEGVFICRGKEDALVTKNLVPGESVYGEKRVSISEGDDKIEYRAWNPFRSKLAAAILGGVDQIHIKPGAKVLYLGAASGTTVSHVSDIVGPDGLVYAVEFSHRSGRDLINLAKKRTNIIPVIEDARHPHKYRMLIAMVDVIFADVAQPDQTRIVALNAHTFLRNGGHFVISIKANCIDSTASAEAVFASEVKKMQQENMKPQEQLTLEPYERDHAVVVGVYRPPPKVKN
# UniProt Q9H6D7, sequence (Q9H6D7 whole entry, looked up): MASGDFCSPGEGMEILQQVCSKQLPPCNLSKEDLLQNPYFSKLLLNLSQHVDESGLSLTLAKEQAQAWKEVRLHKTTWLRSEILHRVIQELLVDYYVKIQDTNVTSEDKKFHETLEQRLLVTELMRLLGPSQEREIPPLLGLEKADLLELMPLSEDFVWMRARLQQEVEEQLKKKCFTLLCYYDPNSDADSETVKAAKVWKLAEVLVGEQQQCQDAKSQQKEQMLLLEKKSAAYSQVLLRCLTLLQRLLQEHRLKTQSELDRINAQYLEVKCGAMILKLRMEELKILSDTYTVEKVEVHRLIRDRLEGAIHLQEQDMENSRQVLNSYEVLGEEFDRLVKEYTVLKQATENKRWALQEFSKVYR
# UniProt P60520, sequence (P60520 whole entry, looked up): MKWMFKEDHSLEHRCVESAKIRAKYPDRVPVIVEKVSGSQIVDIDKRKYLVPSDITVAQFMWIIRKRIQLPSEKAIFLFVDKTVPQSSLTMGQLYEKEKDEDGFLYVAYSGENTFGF
row,Target,log2 fold change
1,GDPD1 (UniProt Q8N9F7),-0.024 (inactive)
2,IFITM3 (UniProt Q01628),0.081 (inactive)
3,FBL (UniProt P22087),0.18 (inactive)
4,GBF1 (UniProt Q92538),-0.005 (inactive)
5,GYS1 (UniProt P13807),0.023 (inactive)
6,GGT7 (UniProt Q9UJ14),0.026 (inactive)
7,HDAC2 (UniProt Q92769),-0.002 (inactive)
8,IFNGR1 (UniProt P15260),0.046 (inactive)
9,GAPVD1 isoform 6 (UniProt Q14C86),0.012 (inactive)
10,GNG5 (UniProt P63218),-0.064 (inactive)
11,FBXO7 (UniProt Q9Y3I1),-0.033 (inactive)
12,HOOK3 (UniProt Q86VS8),0 (inactive)
13,GABPA (UniProt Q06546),-0.01 (inactive)
14,FUCA2 (UniProt Q9BTY2),0.034 (inactive)
15,GID4 (UniProt Q8IVV7),0.048 (inactive)
16,HAUS4 (UniProt Q9H6D7),-0.021 (inactive)
17,GLRX3 (UniProt O76003),-0.033 (inactive)
18,GABARAPL2 (UniProt P60520),-0.038 (inactive)

row,Target,log2 fold change
1,GALNT1 (UniProt Q10472),-0.01 (inactive)
2,GSTT1 (UniProt P30711),-0.146 (inactive)
3,FANCI (UniProt Q9NVI1),-0.008 (inactive)
4,FUT8 (UniProt Q9BYC5),-0.168 (inactive)
5,GTF2E2 (UniProt P29084),-0.058 (inactive)
6,HSPA8 (UniProt P11142),0.005 (inactive)
7,GEMIN5 (UniProt Q8TEQ6),0.021 (inactive)
8,FAM91A1 (UniProt Q658Y4),0.013 (inactive)
9,FUBP3 (UniProt Q96I24),0.065 (inactive)
10,HDDC2 (UniProt Q7Z4H3),-0.071 (inactive)
11,FRA10AC1 isoform 3 (UniProt Q70Z53),0.069 (inactive)
12,GSTO1 (UniProt P78417),-0.013 (inactive)
13,HLTF (UniProt Q14527),0 (inactive)
14,HIKESHI (UniProt Q53FT3),-0.091 (inactive)
15,HSPA8 (UniProt E9PK54),0.099 (inactive)
16,FASTKD1 (UniProt Q53R41),0.204 (inactive)
17,FIBP (UniProt O43427),-0.105 (inactive)
